Test results reported in PubChem BioAssay.
A number with no mark means an inactive call. Activity calls are given as the source filed them.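 The calls were made as follows: active = growth inhibition above 50% at the single 2 µM test dose, taken to imply half-maximal potency below 2 µM; inactive = the rest.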

Assay: antimalarial activity against Dd2 strain (AID 2302);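 also: 0% = DMSO untreated growth and 100% = chloroquine plus artemisinin killed control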
Conditions: P. falciparum Dd2 in RBCs, LDH growth readout, 72 h; at 2 µM; active compounds read high

Row | Compound | growth inhibition
1 | CCN(CC)CCCNc1ncc2c(-c3ccc(NC(=O)Nc4cc(C(F)(F)F)ccc4F)cc3)nn(C)c2n1 | 74% (active)
2 | CC(C)Cc1cn(-c2nc(C(=N)N)cs2)c2cc(Cl)ccc12 | 98% (active)
3 | Oc1ccc2[nH]c(-c3cccs3)nc2c1CN1CCC(N2CCCC2)CC1 | 13%
4 | COc1ccc(N2CCN(c3nc(N)c4cc(OC)c(OC)cc4n3)CC2C)cc1 (stereo not given) | 0%
5 | Oc1c(Cl)cc(-c2ccccc2)cc1CNC1CCCCC1 | 95% (active)
6 | O=C(Nc1ccc(F)cc1)N1CCCN(c2ccnc3cc(Cl)ccc23)CC1 | 16%
7 | Nc1cccc(CNCc2ccc(-c3cccc(-c4nc5ccccc5[nH]4)c3)cc2)c1 | 78% (active)
8 | Cc1nc(Nc2ccc(F)cc2)nc(N2CCc3ccccc3C2C)c1CO (stereo not given) | 95% (active)
9 | CNCCNC(=O)C1Cc2c([nH]c3c(C)cccc23)C(c2ccc(Cl)c(Cl)c2)N1 (stereo not given) | 60% (active)
10 | CCCc1cc(NCc2ccncc2)nc(Nc2ccc(F)cc2)n1 | 6%
11 | CCCCCn1c(Sc2ccc(C#N)c([N+](=O)[O-])c2)nnc1-c1cc(OC)cc(OC)c1 | 24%
12 | COc1cc(OC)c(NC(=O)COc2ccc(C)cc2)cc1Cl | 90% (active)
13 | c1ccc(-c2cc(NCCCCCCCCNc3cc(-c4ccccc4)nc4ccccc34)c3ccccc3n2)cc1 | 72% (active)
14 | Cn1nccc1C(=O)NCCNCc1ccc(-c2cccc(-c3nc4ccc(F)cc4[nH]3)c2)cc1 | 98% (active)
15 | COc1cc(C=NNc2nc(Nc3ccccc3)nc(Nc3ccccc3)n2)ccc1OCc1ccccc1[N+](=O)[O-] | 18%
